Source: PubChem BioAssay
FBW7 activator = activators of human E3 ligase FBW7; normalized activity (activation), % at 26.1 µM; Q969H0; 650,000 compounds, 0.13% hits; AlphaScreen FBW7–phospho-cyclin E peptide binding, activator screen; in the data active = normalized activity above about 1.9%;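 note: purified mutant Fbw7 with reduced substrate affinity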
MITF inh = inhibitors of human MITF. O75030. AlphaScreen MITF homodimerization, bead proximity signal. inhibition, % at 2.6 µM. 650,000 compounds, 0.91% hits; in the data active = inhibition above about 50%
Target sequence (O75030 whole entry, looked up): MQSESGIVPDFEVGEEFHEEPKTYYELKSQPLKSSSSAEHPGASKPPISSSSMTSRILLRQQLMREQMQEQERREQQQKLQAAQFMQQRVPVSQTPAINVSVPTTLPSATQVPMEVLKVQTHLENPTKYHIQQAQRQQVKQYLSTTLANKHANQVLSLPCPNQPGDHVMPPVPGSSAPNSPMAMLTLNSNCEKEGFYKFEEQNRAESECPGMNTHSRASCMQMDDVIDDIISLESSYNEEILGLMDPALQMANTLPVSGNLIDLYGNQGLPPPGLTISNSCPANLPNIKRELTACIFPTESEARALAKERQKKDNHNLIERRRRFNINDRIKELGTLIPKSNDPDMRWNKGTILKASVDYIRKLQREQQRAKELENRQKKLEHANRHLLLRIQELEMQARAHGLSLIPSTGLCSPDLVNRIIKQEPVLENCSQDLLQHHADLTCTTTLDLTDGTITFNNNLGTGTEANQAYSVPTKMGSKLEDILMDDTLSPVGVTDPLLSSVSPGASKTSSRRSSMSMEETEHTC
GPR151 activ = human GPR151 activation | 650,000 compounds, 1% hits | activation, % at 11.2 µM | AID 1508602 | PathHunter beta-arrestin GPR151 cells, luminescence | Q8TDV0; in the data active = activation above about 4.9%
TEAD-YAP inh = TEAD-YAP interaction inhibition; HEK-TIYL cells, TEAD-Gal4/YAP UAS-luciferase luminescence; 640,000 compounds, 1.4% hits; AID 1259422; inhibition, % at 9.12 µM; in the data active = inhibition above about 32%
MITF inh conf = confirmation of human MITF inhibitors; shares compounds with MITF inh; AlphaScreen MITF homodimerization, biotin/His-MITF beads; inhibition, % at 2.6 µM; 4,700 compounds, 16% hits; AID 1259372;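 active = inhibition above a cutoff derived from the DMSO control wells, cut at about 28% in these data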;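 note: inhibitors lower the bead chemiluminescence by keeping MITF from dimerizing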
AlphaScreen DR = optically interferes with AlphaScreen signal in dose response | shares compounds with MITF inh | AlphaScreen optical interference counterscreen, cell-free | IC50, µM | 480 compounds, 6% hits | AID 1259373; call rule not given here
AlphaScreen intf2 = optically interferes with AlphaScreen signal; shares compounds with MITF inh; LysRS AlphaScreen counterscreen, signal interference, triplicate; inhibition, % at 2.6 µM; 4,700 compounds, 7.6% hits; AID 1259376;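 active = inhibition above a cutoff derived from the DMSO control wells, cut at about 30% in these data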
Each line names hits and unclear results; the compound was inactive in the other large screens (follow-up assays come after a bar, where shown). In the library only some 3.4% were active in any assay of this set; here they are far more common.

O=C(Nc1ccc2c(c1)OCO2)c1cnc(NCCN2CCOCC2)s1	MITF inh 52 | MITF inh conf inactive | AlphaScreen intf2 inactive
CCCC(Nc1ncnc2sccc12)c1ccccc1 (centres undefined)	none
CCCNC(=O)c1cnc(NC2CCN(Cc3ccccc3)CC2)s1	MITF inh 73.9 | MITF inh conf inactive | AlphaScreen intf2 inactive
Cc1cc2nc(C3CCN(Cc4nnnn4Cc4cccs4)CC3)[nH]c2cc1C	MITF inh 55 | MITF inh conf inactive | AlphaScreen intf2 inactive
Nc1c(C(=O)c2ccc(Cl)cc2)sc2nc3c(cc12)C(=O)CCC3	none
O=C1N[C@H](Cc2ccccc2)C(=O)N2CCN(C(=O)NCc3ccccc3)C[C@H]12	MITF inh 69 | MITF inh conf 64 | AlphaScreen DR inactive | AlphaScreen intf2 inactive
COc1ccc(CN2CCN(Cc3ccco3)CC2)c(OC)c1	MITF inh 73.1 | MITF inh conf inactive | AlphaScreen intf2 inactive
COc1ccc(C)cc1S(=O)(=O)N(C)CC(=O)Nc1ccccc1F	none
COC(=O)c1ccc(NC(=O)CN2CCN(Cc3nc4ccccc4n3C)CC2)cc1	MITF inh 70.3 | MITF inh conf inactive | AlphaScreen intf2 inactive
Cc1cc(OCCOCCNCCN)cc(C)c1Cl	none
O=C(CNCCCN1CCOCC1)Nc1ccc(C(=O)N2CCCCC2)cc1	MITF inh 85.2 | MITF inh conf inactive | AlphaScreen intf2 inactive
Cn1ncc2c(=O)n(CC(=O)Nc3ccccc3C(F)(F)F)cnc21	none
Cc1ccc(-c2ccc(OCCN3CCOCC3)nc2)cc1	none
Cc1ccc(-n2nc3c(c2NC(=O)c2ccccc2[N+](=O)[O-])CS(=O)(=O)C3)cc1	none
C[C@H](O)[C@H]1NC(=O)[C@H]2CN(C(=O)NCc3ccccc3)CCN2C1=O	MITF inh 75 | MITF inh conf 71 | AlphaScreen DR inactive | AlphaScreen intf2 inactive
CC(=O)N1CCN(c2nc(-c3ccccc3)c3cc(Cl)ccc3n2)CC1	none
Cc1ccc(Cl)cc1NC(=O)c1cc2nc(-c3ccc4c(c3)OCO4)cc(C(F)(F)F)n2n1	none
COc1ccc(OC)c(S(=O)(=O)N(C)CC(=O)Nc2ccccc2F)c1	MITF inh 51.0 | MITF inh conf inactive | AlphaScreen intf2 inactive
CCN1CCN(CCOCCOc2ccccc2)CC1	MITF inh 53.8 | MITF inh conf inactive | AlphaScreen intf2 inactive
O=C(Nc1ccc(Oc2ccccc2)cc1)c1cnc(-c2cccs2)s1	MITF inh 53 | MITF inh conf inactive | AlphaScreen intf2 inactive
O=C(CC(Nc1ccc(F)cc1)c1ccc(Br)cc1)c1ccc(Cl)cc1 (centres undefined)	none
Cc1ccc2occ(CN3CCC4(CC3)CC4C(=O)Nc3ccc(F)c(F)c3)c(=O)c2c1 (centres undefined)	MITF inh 74 | MITF inh conf inactive | AlphaScreen intf2 inactive
COc1ccc(C2C(C(=O)Nc3cccc(NC(C)=O)c3)c3ccccc3C(=O)N2C2CCCCC2)cc1 (centres undefined)	none
CC1(C)CC(=O)C2=C(C1)NC(=O)CC2c1ccc(C(C)(C)C)cc1 (centres undefined)	MITF inh 70 | MITF inh conf inactive | AlphaScreen intf2 inactive
COc1ccc(CN(C)CCc2ccccn2)c(OC)c1OC	MITF inh 58 | MITF inh conf inactive | AlphaScreen intf2 inactive
COc1cccc(CN2CCN(Cc3cccc(OC)c3OC)CC2)c1	MITF inh 73.6 | MITF inh conf inactive | AlphaScreen intf2 inactive
COc1cccc(CN2CCN(C(=O)c3cccc(OC)c3OC)CC2)c1	MITF inh 54 | MITF inh conf inactive | AlphaScreen intf2 inactive
Brc1cccc(OCCCn2ccnc2)c1	MITF inh 65.0 | MITF inh conf inactive | AlphaScreen intf2 inactive
COc1ccc(NC(=O)Cn2nnc(-c3ccccc3N)n2)cc1OC	MITF inh 58.0 | MITF inh conf inactive | AlphaScreen intf2 inactive
COc1cccc(CN2CCN(Cc3ccc4ccccc4c3)CC2)c1OC	MITF inh 76.4 | MITF inh conf inactive | AlphaScreen intf2 inactive
CCN(CC(=O)NCc1ccco1)S(=O)(=O)c1ccc(Cl)cc1	none
O=C(CCc1csc(NC(=O)c2ccc(F)cc2)n1)NCc1c(F)cccc1F	none
CNC(=O)/C(=C/c1ccco1)NC(=O)c1ccc(C)cc1	none
CCCCc1ccc(-c2nc(Nc3cc(Sc4ccc(F)cc4)cc([N+](=O)[O-])c3)c3ccccc3n2)cc1	TEAD-YAP inh 57
CC(=O)Nc1ccc(NC(=O)c2cc([N+](=O)[O-])ccc2Cl)cc1	none
CCC(C)NCCOCCOc1ccc(Cl)cc1Br (centres undefined)	none
CC(=O)Nc1ccc(NC(=O)CSc2ccc(-c3ccccn3)nn2)cc1	MITF inh 82.8 | MITF inh conf 83.2 | AlphaScreen intf2 100.3
Oc1ccccc1-c1nnc2n1N=C(c1ccc(F)cc1)CS2	none
Fc1ccc(-c2cc(NCCCn3ccnc3)nc(-c3ccccn3)n2)cc1	MITF inh 56 | MITF inh conf inactive | AlphaScreen intf2 62
CC1CCCN(C(=O)C2CCN(Cc3cccc4ccccc34)CC2)C1 (centres undefined)	none
O=C(Nc1ccc(Cl)c(-c2nc3ccccc3s2)c1)c1ccc(F)cc1	none
CCOc1ccccc1Nc1nnc(SCCC#N)s1	none
CCCCN(CC)c1ncnc2sc(C)c(C)c12	MITF inh 51.4 | MITF inh conf inactive | AlphaScreen intf2 inactive
Cc1cc(C)cc(NC(=O)CCN(C)Cc2ccccc2)c1	none
COc1ccc(/C=N/Nc2ccc(S(=O)(=O)O)cc2)cc1	none
COc1ccc(CN2CCN(CCCc3ccccc3)CC2)c(OC)c1	MITF inh 74 | MITF inh conf inactive | AlphaScreen intf2 inactive
CCOc1cccc(OCCCN2CCN(CC)CC2)c1	MITF inh 74 | MITF inh conf inactive | AlphaScreen intf2 inactive
COc1cccc(/C=N/NC(=O)c2cccs2)c1	none
Cc1cnc(C(=O)N2CCC[C@H](Cn3cc(C(=O)N4CCOCC4)nn3)C2)cn1	none
Cc1[nH]c2ccccc2c1C(=O)CN1CCN(c2ccc(F)cc2)CC1	none
O=C(NCCc1cccs1)c1ccc(OCc2nc(C3CC3)cs2)cc1	none
Cc1nn2c(CN3CCOCC3)nnc2c2cc([N+](=O)[O-])ccc12	none
Cc1[nH]c(=O)[nH]c1C(=O)CCCCC(=O)O	MITF inh 120.8 | MITF inh conf 113.3 | AlphaScreen intf2 95.3
O=C(NNC(=O)c1cc2ccccc2cc1O)c1ccco1	none
CCOc1cc(CN2CCN(Cc3ccccc3F)CC2)ccc1OC	MITF inh 65 | MITF inh conf inactive | AlphaScreen intf2 inactive
